Activity calls are given as the source filed them. Rule for the calls: active = hit-call score of the fitted dose curve at least 0.9, where 1 is the maximum; inactive = score below 0.9.
Legend:
Conditions in all cases: mRNA level, 48 h; actives raise or lower the signal
[1] = read-out: Glutathione S-Transferase (GSTA2), GSTA2 (gene 2939); assay: LTEA_HepaRG_GSTA2: Life Technologies and Expression Analysis (LTEA) Assay for Glutathione S-Transferase (GSTA2) using HepaRG (AID 2283497)
Procedure, shortened: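 HepaRG, 48 h dosing, 8-pt half-log CRC from 100 uM, 0.5% DMSO vehicle, n=2; RNA → Fluidigm TaqMan qRT-PCR; GSTA2 vs ACTB/GAPDH/POLR2A; gain/loss fit vs DMSO.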

[2] = read-out: Glutamate-cysteine ligase catalytic (GCLC), GCLC (gene 2729); assay: LTEA_HepaRG_GCLC: Life Technologies and Expression Analysis (LTEA) Assay for Glutamate-cysteine ligase catalytic (GCLC) using HepaRG (AID 2283498)
Procedure, shortened: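 Read-out is GCLC transcript level by Fluidigm-based TaqMan qRT-PCR, normalized to three housekeeping genes and fitted in both directions relative to 0.5% DMSO. Human HepaRG cells received chemicals for 48 h, up to 100 uM.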

[3] = read-out: growth arrest and DNA damage 45 (GADD45G), GADD45G (gene 10912); assay: LTEA_HepaRG_GADD45G: Life Technologies and Expression Analysis (LTEA) Assay for growth arrest and DNA damage 45 (GADD45G) using HepaRG (AID 2283499)
Procedure, shortened: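 Differentiated human HepaRG cells in serum-free induction medium were exposed for 48 h to 8 half-log concentrations up to 100 uM in 0.5% DMSO, in duplicate. GADD45G mRNA was measured by TaqMan qRT-PCR, normalised to ACTB, GAPDH and POLR2A, and fitted bidirectionally against DMSO.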

[4] = read-out: Glutamate-cysteine ligase regulatory (GCLM), GCLM (gene 2730); assay: LTEA_HepaRG_GCLM: Life Technologies and Expression Analysis (LTEA) Assay for Glutamate-cysteine ligase regulatory (GCLM) using HepaRG (AID 2283500)
Procedure, shortened: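 Differentiated human HepaRG cells exposed 48 h in serum-free induction medium to 8-point half-log concentrations (top 100 uM, 0.5% DMSO), in duplicate. GCLM mRNA quantified by qRT-PCR, normalized to ACTB, GAPDH, POLR2A; bidirectional fitting versus DMSO.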

[5] = read-out: Glutathione S-transferase M3 (GSTM3), GSTM3 (gene 2947); assay: LTEA_HepaRG_GSTM3: Life Technologies and Expression Analysis (LTEA) Assay for Glutathione S-transferase M3 (GSTM3) using HepaRG (AID 2283501)
Procedure, shortened: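 Differentiated HepaRG cells in serum-free induction medium were exposed in duplicate for 48 h to 8 half-log concentrations up to 100 uM in 0.5% DMSO. GSTM3 mRNA was measured by TaqMan qRT-PCR, normalized to ACTB/GAPDH/POLR2A, and fitted bidirectionally versus DMSO.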

[6] = read-out: Heat shock 70 kDa protein 1 (HSPA1A), gene 3303; assay: LTEA_HepaRG_HSPA1A: Life Technologies and Expression Analysis (LTEA) Assay for Heat shock 70 kDa protein 1 (HSPA1A) using HepaRG (AID 2283502)
Procedure, shortened: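 Differentiated human HepaRG cells in serum-free induction medium were exposed in duplicate for 48 h to eight concentrations (top 100 uM, half-log steps, 0.5% DMSO). HSPA1A mRNA was quantified by qRT-PCR, normalized to ACTB, GAPDH and POLR2A, and fitted bidirectionally against DMSO.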

[7] = read-out: 3-Hydroxy-3-Methylglutaryl-CoA Synthase 2 (HMGCS2), HMGCS2 (gene 3158); assay: LTEA_HepaRG_HMGCS2: Life Technologies and Expression Analysis (LTEA) Assay for 3-Hydroxy-3-Methylglutaryl-CoA Synthase 2 (HMGCS2) using HepaRG (AID 2283504)
Procedure, shortened: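 Differentiated human HepaRG cells were exposed in duplicate for 48 h in serum-free induction medium to eight concentrations (top 100 uM, half-log steps, 0.5% DMSO). HMGCS2 mRNA was quantified by TaqMan qRT-PCR, normalised to ACTB, GAPDH and POLR2A, then fitted bidirectionally against DMSO.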

HGF (gene 3082) = assay: LTEA_HepaRG_HGF: Life Technologies and Expression Analysis (LTEA) Assay for Hepatocyte Growth Facto (HGF) using HepaRG (AID 2283505)
Procedure, shortened: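 Differentiated human HepaRG cells in serum-free induction medium were exposed in duplicate for 48 h to eight concentrations (top 100 uM, half-log steps, 0.5% DMSO). HGF mRNA was quantified by qRT-PCR, normalized to ACTB, GAPDH and POLR2A.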

[8] = read-out: Insulin Like Growth Factor 1 (IGF1), IGF1 (gene 3479); assay: LTEA_HepaRG_IGF1: Life Technologies and Expression Analysis (LTEA) Assay for Insulin Like Growth Factor 1 (IGF1) using HepaRG (AID 2283506)
Procedure, shortened: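 Differentiated human HepaRG cells were dosed for 48 h in serum-free induction medium with 0.5% DMSO, eight half-log concentrations up to 100 uM, in duplicate. IGF1 mRNA was quantified by qRT-PCR normalized to ACTB, GAPDH, POLR2A; bidirectional fitting versus DMSO.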

[9] = read-out: Intercellular Adhesion Molecule 1 (ICAM1), ICAM1 (gene 3383); assay: LTEA_HepaRG_ICAM1: Life Technologies and Expression Analysis (LTEA) Assay for Intercellular Adhesion Molecule 1 (ICAM1) using HepaRG (AID 2283507)
Procedure, shortened: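 Differentiated HepaRG cells in serum-free induction medium were exposed in duplicate for 48 h to eight half-log concentrations up to 100 uM in 0.5% DMSO. Transcript levels were measured by qRT-PCR normalized to ACTB, GAPDH and POLR2A; bidirectional fits relative to DMSO.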

[10] = read-out: Insulin-like growth factor-binding protein 1 (IGFBP1), IGFBP1 (gene 3484); assay: LTEA_HepaRG_IGFBP1: Life Technologies and Expression Analysis (LTEA) Assay for Insulin-like growth factor-binding protein 1 (IGFBP1) using HepaRG (AID 2283508)
Procedure, shortened: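 Differentiated human HepaRG cells in serum-free induction medium were exposed in duplicate for 48 h to eight concentrations, top 100 uM with half-log dilutions, in 0.5% DMSO. Transcript levels came from qRT-PCR normalised to ACTB, GAPDH and POLR2A, fitted bidirectionally against DMSO.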

[11] = read-out: Interleukin 6 (IL6), IL6 (gene 3569); assay: LTEA_HepaRG_IL6: Life Technologies and Expression Analysis (LTEA) Assay for Interleukin 6 (IL6) using HepaRG (AID 2283509)
Procedure, shortened: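 HepaRG, ~100,000 cells/well, 48 h pre-culture; serum-free induction medium; cmpd 8-pt half-log from 100 uM, 0.5% DMSO, duplicate, 48 h. Lysis in RLT, TaqMan qRT-PCR; gain or loss vs DMSO.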

[12] = read-out: Interleukin 6 Receptor (IL6R), IL6R (gene 3570); assay: LTEA_HepaRG_IL6R: Life Technologies and Expression Analysis (LTEA) Assay for Interleukin 6 Receptor (IL6R) using HepaRG (AID 2283510)
Procedure, shortened: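 Differentiated human HepaRG cells, plated 48 h then switched to serum-free induction medium, were dosed in duplicate for 48 h at eight half-log concentrations up to 100 uM in 0.5% DMSO. IL6R mRNA quantified by qRT-PCR, normalized to ACTB/GAPDH/POLR2A; bidirectional fit versus DMSO.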

[13] = read-out: Potassium channel subfamily K member 1 (KCNK1), KCNK1 (gene 3775); assay: LTEA_HepaRG_KCNK1: Life Technologies and Expression Analysis (LTEA) Assay for Potassium channel subfamily K member 1 (KCNK1) using HepaRG (AID 2283511)
Procedure, shortened: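 Gain or loss of KCNK1 mRNA is the read-out, quantified by qRT-PCR against three housekeeping genes after 48 h chemical treatment of human HepaRG liver cells. Concentrations ran from 100 uM downward in half-log steps, vehicle 0.5% DMSO.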

[14] = read-out: Keratin 19 (KRT19), KRT19 (gene 3880); assay: LTEA_HepaRG_KRT19: Life Technologies and Expression Analysis (LTEA) Assay for Keratin 19 (KRT19) using HepaRG (AID 2283512)
Procedure, shortened: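 Differentiated human HepaRG cells, plated 48 h, were exposed in duplicate for 48 h in serum-free induction medium to eight half-log concentrations up to 100 uM in 0.5% DMSO. KRT19 mRNA was quantified by qRT-PCR, normalized to ACTB, GAPDH and POLR2A, and fitted bidirectionally versus DMSO.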

[15] = read-out: JUN Transcription Factor, JUN (gene 3725); assay: LTEA_HepaRG_JUN: Life Technologies and Expression Analysis (LTEA) Assay for JUN Transcription Factor using HepaRG (AID 2283513)
Procedure, shortened: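 Differentiated HepaRG cells were exposed to chemicals for 48 h in serum-free induction medium, 8 concentrations from 100 uM in half-log steps, 0.5% DMSO vehicle, in duplicate. JUN mRNA was quantified by TaqMan qRT-PCR, normalized to ACTB, GAPDH, POLR2A.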

[16] = read-out: Lipase C (LIPC), LIPC (gene 3990); assay: LTEA_HepaRG_LIPC: Life Technologies and Expression Analysis (LTEA) Assay for Lipase C (LIPC) using HepaRG (AID 2283514)
Procedure, shortened: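 Read-out is LIPC transcript level by TaqMan qRT-PCR, normalized to three housekeeping genes, after 48 h chemical treatment of human HepaRG liver cells. Curves span eight concentrations topping at 100 uM; activity in either direction scored relative to 0.5% DMSO.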

[17] = read-out: Lipoprotein lipase (LPL), LPL (gene 4023); assay: LTEA_HepaRG_LPL: Life Technologies and Expression Analysis (LTEA) Assay for Lipoprotein lipase (LPL) using HepaRG (AID 2283515)
Procedure, shortened: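 Read-out is LPL transcript level by qRT-PCR, normalized to three housekeeping genes and fitted bidirectionally against the DMSO control. Human HepaRG cells received chemicals for 48 h at up to 100 uM.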

[18] = read-out: MicroRNA 122 (MIR122), gene 406906; assay: LTEA_HepaRG_MIR122: Life Technologies and Expression Analysis (LTEA) Assay for MicroRNA 122 (MIR122) using HepaRG (AID 2283516); note: the transcript read is the microRNA miR-122
Procedure, shortened: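 Differentiated human HepaRG cells were exposed 48 h in serum-free induction medium to eight half-log concentrations (top 100 uM, 0.5% DMSO). Transcript level was measured by TaqMan qRT-PCR, normalized to ACTB, GAPDH and POLR2A, and fitted bidirectionally versus DMSO.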

[19] = read-out: matrix metalloproteinase-10 (MMP10), MMP10 (gene 4319); assay: LTEA_HepaRG_MMP10: Life Technologies and Expression Analysis (LTEA) Assay for matrix metalloproteinase-10 (MMP10) using HepaRG (AID 2283517)
Procedure, shortened: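 Gain or loss of MMP10 mRNA is fitted relative to the 0.5% DMSO vehicle. The human hepatic line HepaRG receives a 48-hour serum-free exposure, in duplicate, with a maximum concentration of 100 uM.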

Measured: outcome

O=C(CCl)c1ccccc1
inactive: all assays above

N#CCCCCC#N
inactive: all assays above

O=[N+]([O-])c1ccc(Cl)cc1
inactive: all assays above

From PubChem BioAssay (EPA / NIEHS)
